PubChem BioAssay (Tox21)
Values joined by “and” are separate entries in the source; they are usually repeats but may differ in a detail not shown here. Equal entries are not always repeated. Inconclusive results are not listed. Active and inactive are the calls of the source. Unless noted, calls come from the whole dose curve; as a rule, active = well fitted curve in the direction sought with a large enough effect in the repeat runs; inconclusive = weak or mixed curves; inactive = no such curve, though single readings can be large; an effect the other way counts as inactive or inconclusive.

Legend:
[1] = qHTS assay to identify small molecule agonists of the peroxisome proliferator-activated receptor delta (PPARd) signaling pathway - cell viability counter screen (AID 743211); note: nearly all actives have a fitted effect of over 55% in size; note: potency is the fitted concentration of half-maximal effect
Summary of the method: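 qHTS cell viability: PPARd-bla HEK293H; 17 h cpd, 37C; CellTiter-Glo, luminescence at 30 min RT.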

[2] = qHTS assay to identify small molecule antagonists of the peroxisome proliferator-activated receptor delta (PPARd) signaling pathway - cell viability counter screen (AID 743213); note: nearly all actives have a fitted effect of over 50% in size; note: potency is the fitted concentration of half-maximal effect
Summary of the method: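 In this counter screen, HEK293H cells carrying a UAS-beta-lactamase reporter are co-treated with test compounds and 300 nM L165041 (final) for 17 h at 37 C; cell viability is quantified by CellTiter-Glo luminescence.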

[3] = biological target: Bile acid receptor (Homo sapiens) (UniProt Q96RI1); test: qHTS assay to identify small molecule antagonists of the farnesoid-X-receptor (FXR) signaling pathway (AID 743217; active = well fitted inhibition curve with a large enough effect in the signal ratio in the repeat runs, not every such curve was filed as active; the % refers to the signal ratio; note: potency is the fitted concentration of half-maximal effect)
Summary of the method: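 Antagonist mode against 50 uM (final) chenodeoxycholic acid stimulation in FXR-bla HEK 293T cells, 16 h at 37 °C. Inhibition detected as reduced beta-lactamase activity via LiveBLAzer B/G FRET fluorescence after 2 h at room temperature.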

[4] = biological target: Bile acid receptor (Homo sapiens) (UniProt Q96RI1); test: qHTS assay to identify small molecule agonists of the farnesoid-X-receptor (FXR) signaling pathway (AID 743220; active = well fitted activation curve with a large enough effect in the signal ratio in the repeat runs, not every such curve was filed as active; the % refers to the signal ratio)
Summary of the method: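 Beta-lactamase reporter under UAS control in GeneBLAzer FXR HEK 293T cells (5000/well) measured with LiveBLAzer FRET substrate after 2 h at room temperature. Compound exposure lasted 16 h at 37C.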

[5] = qHTS assay to identify small molecule antagonists of the farnesoid-X-receptor (FXR) signaling pathway - cell viability counter screen (AID 743221; active = well fitted cell-killing curve with a large enough effect in the repeat runs, not every such curve was filed as active; note: nearly all actives have a fitted effect of over 50% in size; note: potency is the fitted concentration of half-maximal effect)
Summary of the method: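 After a 5 h settling period, FXR-bla HEK 293T cells receive compound and chenodeoxycholic acid (50 uM final) and incubate 16 h at 37 C; CellTiter-Glo luminescence, read after 30 min at room temperature, reports cell viability.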

[6] = biological target: Peroxisome proliferator-activated receptor delta (Homo sapiens) (UniProt Q03181); test: qHTS assay to identify small molecule agonists of the peroxisome proliferator-activated receptor delta (PPARd) signaling pathway (AID 743212; calls by dose curve)
Summary of the method: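 GeneBLAzer UAS-bla HEK293H cells carrying a PPARδ construct were exposed to compounds at 37 °C. Beta-lactamase activity was read by FRET fluorescence after 2 h at room temperature with LiveBLAzer B/G substrate.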

[7] = biological target: Vitamin D3 receptor (Homo sapiens) (UniProt P11473); test: qHTS assay to identify small molecule agonists of the vitamin D receptor (VDR) signaling pathway (AID 743222; calls by dose curve)
Summary of the method: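 Quantitative HTS agonist-mode screen: compounds in DMSO were pin-transferred onto VDR-bla cells and incubated 16 h at 37C, 5% CO2. Reporter activity was detected with LiveBLAzer B/G FRET substrate after 2 h at room temperature.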

[8] = biological target: Peroxisome proliferator-activated receptor delta (Homo sapiens) (UniProt Q03181); test: qHTS assay to identify small molecule antagonists of the peroxisome proliferator-activated receptor delta (PPARd) signaling pathway (AID 743215; active = well fitted inhibition curve with a large enough effect in the signal ratio in the repeat runs, not every such curve was filed as active; the % refers to the signal ratio;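 note: cells stimulated with agonist L165041 at 300 nM final during compound exposure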; note: potency is the fitted concentration of half-maximal effect)
Summary of the method: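 Inhibition of L165041-driven (300 nM final) PPARd signaling is scored in HEK293H UAS-bla cells. Exposure lasts 17 h at 37 C; beta-lactamase activity is then read by FRET substrate fluorescence after 2 h at room temperature.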

[9] = qHTS assay to identify small molecule agonists of the farnesoid-X-receptor (FXR) signaling pathway - cell viability counter screen (AID 743218); note: nearly all actives have a fitted effect of over 45% in size; note: potency is the fitted concentration of half-maximal effect
Summary of the method: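 Cytotoxicity counter-screen run in parallel, same wells: FXR-UAS-bla HEK 293T cells dosed 16 h at 37 C, viability read by CellTiter-Glo luminescence after 30 min at room temperature.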

[10] = biological target: Vitamin D3 receptor (Homo sapiens) (UniProt P11473); test: qHTS assay to identify small molecule antagonists of the vitamin D receptor (VDR) signaling pathway (AID 743223; active = well fitted inhibition curve with a large enough effect in the signal ratio in the repeat runs, not every such curve was filed as active; the % refers to the signal ratio; note: potency is the fitted concentration of half-maximal effect)
Summary of the method: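 Reporter line VDR-bla; stimulus 1alpha,25-(OH)2 vitamin D3, 3 nM final; compound co-addition, 16 h 37C/5% CO2; LiveBLAzer B/G substrate 2 h RT; fluorescence intensity.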
% is set by controls: 0 for no effect and ±100 for the full control effect.

Vitamin D3 receptor (Homo sapiens), sequence (P11473 whole entry, looked up): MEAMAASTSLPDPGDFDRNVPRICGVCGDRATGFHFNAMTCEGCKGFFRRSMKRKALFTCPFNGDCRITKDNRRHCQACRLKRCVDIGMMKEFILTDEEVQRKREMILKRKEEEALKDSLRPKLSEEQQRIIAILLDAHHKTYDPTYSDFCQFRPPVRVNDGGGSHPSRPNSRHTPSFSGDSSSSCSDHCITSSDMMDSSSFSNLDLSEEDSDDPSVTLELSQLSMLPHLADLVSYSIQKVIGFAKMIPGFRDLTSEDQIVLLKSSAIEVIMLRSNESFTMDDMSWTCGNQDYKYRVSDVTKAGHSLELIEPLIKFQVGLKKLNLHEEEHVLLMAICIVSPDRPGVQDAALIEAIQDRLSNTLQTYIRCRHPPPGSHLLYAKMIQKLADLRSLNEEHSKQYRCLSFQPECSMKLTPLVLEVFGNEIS
Peroxisome proliferator-activated receptor delta (Homo sapiens), sequence (Q03181 whole entry, looked up): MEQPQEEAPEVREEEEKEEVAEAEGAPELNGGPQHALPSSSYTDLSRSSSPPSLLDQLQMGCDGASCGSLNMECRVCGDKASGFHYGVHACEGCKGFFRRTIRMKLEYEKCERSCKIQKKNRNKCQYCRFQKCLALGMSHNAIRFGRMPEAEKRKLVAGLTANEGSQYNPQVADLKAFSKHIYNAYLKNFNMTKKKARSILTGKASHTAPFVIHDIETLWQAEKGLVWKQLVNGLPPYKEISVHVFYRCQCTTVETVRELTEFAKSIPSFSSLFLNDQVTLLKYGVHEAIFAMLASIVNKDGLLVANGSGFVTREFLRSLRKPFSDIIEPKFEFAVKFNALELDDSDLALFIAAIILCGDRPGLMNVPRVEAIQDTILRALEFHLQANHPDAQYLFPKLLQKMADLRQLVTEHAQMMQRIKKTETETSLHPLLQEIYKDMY
Bile acid receptor (Homo sapiens), sequence (Q96RI1 whole entry, looked up): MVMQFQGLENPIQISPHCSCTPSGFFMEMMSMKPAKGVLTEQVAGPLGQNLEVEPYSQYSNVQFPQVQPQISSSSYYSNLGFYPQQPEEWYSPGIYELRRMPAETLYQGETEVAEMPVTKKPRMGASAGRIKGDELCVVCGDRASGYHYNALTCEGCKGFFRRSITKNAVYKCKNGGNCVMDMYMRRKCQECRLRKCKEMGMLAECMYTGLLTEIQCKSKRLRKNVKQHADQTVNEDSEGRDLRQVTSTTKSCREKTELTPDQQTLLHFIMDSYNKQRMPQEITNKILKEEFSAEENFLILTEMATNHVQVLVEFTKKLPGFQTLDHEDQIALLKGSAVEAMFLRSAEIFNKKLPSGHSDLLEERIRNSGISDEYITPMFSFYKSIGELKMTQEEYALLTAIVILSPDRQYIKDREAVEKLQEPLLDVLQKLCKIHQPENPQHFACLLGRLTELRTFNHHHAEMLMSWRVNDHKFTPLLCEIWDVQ

CC(N=C(NC#N)Nc1ccncc1)C(C)(C)C (configuration not stated)
inactive: Potency [1] | Potency [2] | Potency [3] | Potency [4] | Potency [5]

CCCCCCCCCCCCOCCOCCOCCOCCOCCOCCOCCOCCOCCO
inactive: Potency [6] | Potency [7]
active: Potency [1] 33.5 µM | Potency [5] 26.6 µM

Cc1cc(C)c(/C=C2\C(=O)Nc3ccccc32)[nH]1
active: Potency [8] 15 µM
inactive: Potency [1] | Potency [2] | Potency [5]

Fc1ccc(C(c2ccc(F)cc2)N2CCNCC2)cc1
inactive: Potency [4] | Potency [7]
active: Potency [1] 7.5 µM | Potency [2] 15 µM | Potency [3] 29.8 µM | Potency [9] 11.9 µM | Potency [5] 26.6 µM

Cc1ccc(C(C)C)cc2c(C)ccc1-2
inactive: Potency [1] | Potency [2] | Potency [3] | Potency [9] | Potency [4] | Potency [5] | Potency [7] | Potency [10]

O=C1CCc2ccc(OCCCCN3CCN(c4cccc(Cl)c4Cl)CC3)cc2N1
active: Potency [1] 11.9 µM | Potency [2] 13.3 µM | Potency [9] 13.3 µM | Potency [5] 16.8 µM
inactive: Potency [4]

O=c1[nH]c2ccccc2n1CCCN1CCN(C(c2ccccc2)c2ccccc2)CC1
active: Potency [1] 29.8 µM
inactive: Potency [2] | Potency [8] | Potency [5] | Potency [10]

CC[N+](CC)(CC)CCOc1ccc(/C=C/c2ccccc2)cc1
inactive: Potency [1] | Potency [2] | Potency [9] | Potency [5]

CCCCCCCCCCCCCC[N+](C)(C)Cc1ccccc1
active: Potency [1] 22.2 µM and 21.1 µM | Potency [2] 22.2 µM and 10.6 µM | Potency [9] 23.7 µM | Potency [5] 49.7 µM | Potency [10] 44.3 µM
inactive: Potency [3] | Potency [4] | Potency [7]

Cc1c(N)cccc1C(F)(F)F
inactive: Potency [1] | Potency [6] | Potency [9] | Potency [5] | Potency [7] | Potency [10]

O=[N+]([O-])c1ccc(F)c(Cl)c1
inactive: Potency [1] | Potency [2] | Potency [3] | Potency [9] | Potency [4] | Potency [7] | Potency [10]

OC[C@H]1O[C@H](O[C@H]2O[C@H](CO)[C@@H](O)[C@H](O)[C@H]2O)[C@H](O)[C@@H](O)[C@@H]1O
inactive: Potency [1] | Potency [2] | Potency [3] | Potency [9] | Potency [4] | Potency [5] | Potency [7]

CN(C)C(=O)COC(=O)Cc1ccc(OC(=O)c2ccc(N=C(N)N)cc2)cc1
inactive: Potency [1] | Potency [2] | Potency [3] | Potency [9] | Potency [4] | Potency [5]

CCCc1ccc(OCC(=O)N2CCN(C(=O)COc3ccc(CCC)cc3OC)CC2)c(OC)c1
inactive: Potency [1] | Potency [2] | Potency [3] | Potency [9] | Potency [4] | Potency [7] | Potency [10]

NC[C@H]1O[C@H](O[C@H]2[C@H](O[C@@H]3O[C@H](CO)[C@@H](O)[C@H]3O)C(O)[C@H](N)C[C@@H]2N)[C@H](N)[C@@H](O)[C@@H]1O (some centres not stated)
inactive: activity change, negative = cytotoxicity [1] 8.47% [at 13.2 µM] | viability change, negative = cytotoxic [2] -6.55% [at 13.7 µM] | viability change, negative = cytotoxic [9] 5.37% [at 13.2 µM] | activity change, negative = cytotoxicity [5] 8.66% [at 13.2 µM]

CCC(CC)(CC(=O)Nc1cccc(/C=C/c2nc(C3CCC3)cs2)c1)C(=O)O
inactive: Potency [1] | Potency [2] | Potency [8] | Potency [3] | Potency [4]

CCCCCCCCCCCCCCCC[N+](C)(C)CC
inactive: Potency [4]
active: Potency [1] 21.9 µM and 29.8 µM | Potency [2] 17.4 µM and 21.1 µM | Potency [9] 31 µM and 29.8 µM

Oc1ccccc1O
inactive: Potency [8]

CCCCC(CC)CN1CN(CC(CC)CCCC)CC(C)(N)C1 (configuration not stated)
inactive: Potency [8]

Cc1ccc(O)c(O)c1
inactive: Potency [8] | Potency [9] | Potency [4] | Potency [10]
